Laboratory results as given in PubChem BioAssay (NCATS).
Inconclusive results are not listed. Activity calls are given as the source filed them. The call rests on the fitted dose curve; in most records, active means well fitted curve in the direction sought with a large enough effect; inconclusive means small, poorly fitted or top-dose-only effect, or another doubt; inactive means no such curve, though single readings can be large; an effect the other way counts as inactive or inconclusive.

Tests used:
[1] = test system: Zika virus NS2B-NS3 protease (linked construct); assay: Primary screen NINDS Rhodamine qHTS for Zika virus inhibitors (AID 1347160); further: nearly all actives have a fitted effect of over 55% in size; further: potency means the concentration at half of the fitted maximal effect; on activity change, negative = inhibition: on the % scale 0 is the no-effect control and ±100 the full control effect
Method in brief: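 Aprotinin served as in-plate control. Conditions: 25 nM linked NS2B-NS3, pH 8.0 Tris buffer, titrated compounds, 15 min preincubation and 15 min reaction with 1.5 microM Rhod110 substrate at room temperature.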

[2] = UWB1.289 Cancer Cell Toxicity qHTS against the NCATS CANVASS Library (AID 1347347); further: nearly all actives have a fitted effect of over 60% in size; further: potency means the concentration at half of the fitted maximal effect; on activity change, negative = cytotoxicity: series mostly up to about 38 µM; on the % scale 0 is the no-effect control and ±100 the full control effect
Method in brief: (§1)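 Quantitative HTS format: an 11-concentration series was applied to 1000 cells/well following a 4-hour attachment. Cultures ran 72 hours before ATP luminescence detection by CellTiter-Glo.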

[3] = Panc-1005 Cancer Cell Toxicity qHTS against the NCATS CANVASS Library (AID 1347349); further: nearly all actives have a fitted effect of over 60% in size; further: potency means the concentration at half of the fitted maximal effect
Method in brief: as §1

[4] = U-118MG Cancer Cell Toxicity qHTS against the NCATS CANVASS Library (AID 1347351); further: potency means the concentration at half of the fitted maximal effect
Method in brief: as §1

[5] = A2780 Cisplatin Sensitive Ovarian Cancer Cell Toxicity qHTS against the NCATS CANVASS Library (AID 1347353); further: nearly all actives have a fitted effect of over 60% in size; further: potency means the concentration at half of the fitted maximal effect
Method in brief: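 750 cells/well, 4 h settle; 11-pt cpd titration; 72 h, 37 °C, 5% CO2; ATPLite 10 min RT; luminescence read.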

[6] = HEK-293 Cancer Cell Toxicity qHTS against the NCATS CANVASS Library (AID 1347355); further: nearly all actives have a fitted effect of over 65% in size; further: potency means the concentration at half of the fitted maximal effect; on outcome: series mostly up to about 46 µM
Method in brief: (§2)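 1000 cells/well, 4 h pre-incubation 37 °C/5% CO2; 11-pnt titration; 72 h; CellTiter-Glo 15 min RT, luminescence.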

[7] = test system: NAD(P)H diaphorase (Clostridium kluyveri); assay: Diaphorse counterscreen qHTS: Assay Interference Panel against the NCATS CANVASS Library (AID 1347362); further: 0% is about no effect
Method in brief: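 Clostridium kluyveri diaphorase in PBS + 0.01% Tween-20 preincubated 15 min with compounds. Resazurin and NADH then added for 5 min at room temperature in the dark; resorufin fluorescence read (ex 525, em 598).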

[8] = KB-8-5-11 Cancer Cell Toxicity qHTS against the NCATS CANVASS Library (AID 1347364); further: nearly all actives have a fitted effect of over 75% in size; further: potency means the concentration at half of the fitted maximal effect
Method in brief: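 CellTiter-Glo luminescence after 72 h exposure; 500 KB-8-5-11 cells/well, DMEM/10% FBS, 37C, 5% CO2; compounds in 11-pt qHTS. Follow-up confirmation included medium with 1uM tariquidar.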

[9] = SDT Cancer Cell Toxicity qHTS against the NCATS CANVASS Library (AID 1347365); further: nearly all actives have a fitted effect of over 60% in size; further: potency means the concentration at half of the fitted maximal effect
Method in brief: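 Luminescent ATP read-out (CellTiterGlo) after 72 hr compound exposure of dog glioma SDT cells, 500 per well. Eleven-point titrations; bortezomib titration run alongside as control.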

[10] = molecular target: Nuclear receptor subfamily 1 group I member 3 (Homo sapiens) (UniProt Q14994); assay: qHTS for Constitutive Androstane Receptor (CAR) Antagonist screened against the NCATS CANVASS Library (AID 1347372); further: potency means the concentration at half of the fitted maximal effect
Method in brief: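 Luminescence readout (ONE-Glo, 30 min RT) of CYP2B6-2.2kb reporter in HepG2-hCAR cells after 24hr, 37C treatment with compound against 50 nM CITCO; CellTiter-Fluor viability read beforehand.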

[11] = qHTS for Hypoxia signaling pathway (HIF-1) antagonists against the NCATS CANVASS Library (AID 1347374); further: nearly all actives have a fitted effect of over 60% in size; further: potency means the concentration at half of the fitted maximal effect
Method in brief: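 Beta-lactamase reporter under HRE control in ME-180 cells; CoCl2 stimulus (60 uM solution as added), compounds 11-pt qHTS, 17 h 37C. CCF4 dye 2 h RT, 460/530 nm emission. CellTiter-Glo viability in same wells.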

[12] = qHTS for H2AX Agonists against the NCATS CANVASS Library (AID 1347378); further: potency means the concentration at half of the fitted maximal effect; on activation: 0% is about no effect
Method in brief: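 CHO-K1 cells were plated overnight at 37C, then exposed to compounds (concentration series, 0.76% DMSO final) for 3 hr at 37C. Lysates received Eu-cryptate anti-pH2AX (S139) and d2 anti-H2AX antibodies; after 24 hr at room temperature, TR-FRET 665/620 nm ratio was read.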

[13] = qHTS for Activators of p53 Stress Response Pathway screened against the NCATS CANVASS Library (AID 1347388); further: potency means the concentration at half of the fitted maximal effect; on activation: 0% is about no effect
Method in brief: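 p53RE-bla HCT-116 cells (4000/well) were pre-incubated for 5 h, then treated with compound (11 points) for 16 h at 37C. After 2 h with CCF4, the 460/530 nm ratio gave reporter activation; CellTiter-Glo measured viability.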

[14] = qHTS assay for small molecule disruptors of mitochondrial membrane potential screened against the NCATS CANVASS Library (AID 1347389); further: nearly all actives have a fitted effect of over 60% in size; further: potency means the concentration at half of the fitted maximal effect
Method in brief: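 Red/green fluorescence ratio read-out: J-aggregates ex 540/em 590 nm, monomers ex 490/em 535 nm. HepG2, 1 hr compound treatment, then 30 min Mito-MPS dye at 37C. 11-pt qHTS concentration series.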

[15] = qHTS for inhibitors of Wild type Zika virus screened against the NCATS CANVASS Library (AID 1347396);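 further: ATP luminescence of surviving cells so rescue from viral cell killing; series mostly up to about 46 µM; on the % scale 0 is the no-effect control and ±100 the full control effect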
Method in brief: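 Vero 766 cells, 1000/well, o/n attach; cpds pin-transferred (11-pt qHTS); WT Zika added; 72 h, 37C, 5% CO2; CellTiter Glo lumi. Uninfected + vehicle = 100% inhibition.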

[16] = DH5-alpha competent E. coli microbial cell viability qHTS against the NCATS CANVASS Library (AID 1347377); details: outcome: dose series up to 46.1 µM unless noted
Method in brief: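 Luminescent ATP read-out (BacTiter-Glo, 20 min RT) after overnight 37C culture of DH5-alpha E. coli with compounds; daunomycin control at 0.2 nM–9.2 uM final.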

[17] = Secretion counterscreen for inhibitors of the SERCaMP assay screened against the NCATS CANVASS Library (AID 1347390);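 further: light from luciferase secreted into medium read as a measure of general secretion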; further: potency means the concentration at half of the fitted maximal effect
Method in brief: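 SH-SY5Y cells expressing constitutively secreted GLuc, 1000 cells/well, attached 4 h at 37C, then exposed to compounds (0.001 - 77 uM, 11-pnt series) for 20 h. Coelenterazine added; luminescence read to flag secretory-pathway interferers.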

[18] = SW1088 Cancer Cell Toxicity qHTS against the NCATS CANVASS Library (AID 1347350); further: nearly all actives have a fitted effect of over 75% in size; further: potency means the concentration at half of the fitted maximal effect; on activity change, negative = cytotoxicity: series mostly up to about 38 µM; on the % scale 0 is the no-effect control and ±100 the full control effect
Method in brief: as §1

[19] = UWB1.289-WTBRCA1 Cancer Cell Toxicity qHTS against the NCATS CANVASS Library (AID 1347354); further: potency means the concentration at half of the fitted maximal effect
Method in brief: as §2

[20] = qHTS for activators of dead-cell proteases activity screened against the NCATS CANVASS Library (AID 1347392);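 further: luminescence from protease leaking out of membrane-damaged cells cleaving impermeant substrate; 0% is about no effect; rising signal means more cytotoxicity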
Method in brief: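 HepG2, 2000 cells/well, 18 h attach; cpd 11-pt, 5 h 37C 5% CO2; CytoTox-Glo (AAF-aminoluciferin) 15 min RT; luminescence read.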

Nuclear receptor subfamily 1 group I member 3 (Homo sapiens), sequence (Q14994 whole entry, looked up): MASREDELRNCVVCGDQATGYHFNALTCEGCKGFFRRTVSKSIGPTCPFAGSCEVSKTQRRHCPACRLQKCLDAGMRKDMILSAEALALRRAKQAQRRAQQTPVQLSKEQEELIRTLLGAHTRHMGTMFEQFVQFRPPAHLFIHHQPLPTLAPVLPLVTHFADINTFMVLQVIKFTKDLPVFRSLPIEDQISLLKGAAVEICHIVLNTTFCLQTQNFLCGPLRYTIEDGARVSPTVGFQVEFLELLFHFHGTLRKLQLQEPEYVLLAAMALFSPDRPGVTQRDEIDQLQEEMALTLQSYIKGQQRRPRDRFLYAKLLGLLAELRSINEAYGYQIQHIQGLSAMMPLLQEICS

CN1CC[C@]2(c3cccc4c3N[C@@H]3N(C)CC[C@]43[C@@]34CCN(C)[C@@H]3Nc3ccccc34)c3ccccc3N[C@H]12
inactive: Potency [1] | Potency [7] | Potency [12] | Potency [13] | Potency [14] | Potency [15]
active: Potency [2] 18.8 µM | Potency [3] 16.8 µM | Potency [4] 7.49 µM | Potency [5] 14.8 µM | Potency [6] 7.43 µM | Potency [8] 16.6 µM | Potency [9] 2.96 µM | Potency [10] 26.3 µM | Potency [11] 14.9 µM

C=C1C(=O)O[C@H]2[C@H]1CC/C(CO)=C\CC[C@@]1(C)O[C@@H]21
inactive: Potency [1] | Potency [7] | outcome [16] | Potency [15]
active: Potency [2] 7.47 µM | Potency [3] 10.6 µM | Potency [4] 18.8 µM | Potency [5] 2.96 µM | Potency [6] 5.9 µM | Potency [9] 13.2 µM | Potency [10] 20.9 µM | Potency [11] 4.72 µM | Potency [12] 21.7 µM | Potency [17] 34.3 µM

CCCCCCCCCCCCCCCC(=O)OC/C=C(\C)CCCC(C)CC(C)C(C)C (configuration not stated)
active: Potency [1] 55.3 µM
inactive: Potency [2] | Potency [18] | Potency [4] | Potency [5] | Potency [19] | Potency [6] | Potency [7] | Potency [8] | Potency [9] | Potency [10] | Potency [11] | outcome [16] | Potency [12] | Potency [13] | Potency [14] | Potency [17] | Potency [20] | Potency [15]

Oc1ccc(/C=C2/c3cc(O)cc(O)c3C(c3ccc(O)cc3)[C@H]2c2cc(O)cc(O)c2)cc1 (some centres not stated)
inactive: Potency [18] | Potency [4] | Potency [5] | Potency [6] | Potency [7] | Potency [8] | Potency [9] | Potency [10] | Potency [11] | outcome [16] | Potency [12] | Potency [13] | Potency [14] | Potency [17] | Potency [20] | Potency [15]
active: Potency [1] 27.7 µM | Potency [2] 3.75 µM

C/C(=C\[C@H](C)C(=O)CCCC1CC(=O)NC(=O)C1)C(O)[C@@H](C)[C@H](O)C/C=C/CC/C=C/C(=O)O (some centres not stated)
inactive: Potency [2] | Potency [3] | Potency [4] | Potency [5] | Potency [19] | Potency [6] | Potency [7] | Potency [8] | Potency [9] | Potency [10] | Potency [11] | outcome [16] | Potency [12] | Potency [13] | Potency [14] | Potency [17] | Potency [20] | Potency [15]
active: Potency [1] 55.3 µM

O=C(O)CC1OC(=O)c2c(O)cccc21 (configuration not stated)
inactive: Potency [1] | Potency [2] | Potency [3] | Potency [18] | Potency [4] | Potency [5] | Potency [19] | Potency [7] | Potency [8] | Potency [10] | Potency [11] | outcome [16] | Potency [12] | Potency [13] | Potency [14] | Potency [17] | Potency [20] | Potency [15]
active: Potency [9] 0.0132 µM

COc1ccc2oc3c(OC)c(OC)c(OC)c(OC)c3c(=O)c2c1
inactive: Potency [1] | activity change, negative = cytotoxicity [2] -4.07% [at 7.64 µM] | activity change, negative = cytotoxicity [3] -8.03% [at 7.64 µM] | activity change, negative = cytotoxicity [18] 3.04% [at 7.64 µM] | activity change, negative = cytotoxicity [4] 3.45% [at 7.64 µM] | outcome [5] inactive [at 9.19 µM] | activity change, negative = cytotoxicity [19] 9.39% [at 7.64 µM] | activity change, negative = cytotoxicity [6] -6.97% [at 9.19 µM] | activity change, negative = inhibition [7] -18.3% [at 11.5 µM] | activity change, negative = cytotoxicity [9] -18.8% [at 9.19 µM] | activity change, negative = inhibition [10] 22.2% [at 9.19 µM] | activity change, negative = inhibition [11] 0.76% [at 7.64 µM] | outcome [16] inactive [at 9.19 µM] | activation [12] -1.65% [at 15.3 µM] | activation [13] -1.1% [at 9.19 µM] | activity change, negative = inhibition [17] -3.74% [at 15.3 µM] | activation (cytotoxicity) [20] -1.14% [at 9.19 µM] | activity change, negative = antiviral [15] -12.7% [at 9.14 µM]

C=C1C[C@@]23C=CC(=O)[C@@](C)(CCC(=O)Nc4c(O)ccc(C(=O)O)c4O)C2C[C@@H]1C(O)C3 (some centres not stated)
inactive: Potency [2] | Potency [3] | Potency [18] | Potency [4] | Potency [5] | Potency [19] | Potency [6] | Potency [8] | Potency [9] | Potency [10] | Potency [11] | outcome [16] | Potency [12] | Potency [13] | Potency [14] | Potency [17] | Potency [20] | Potency [15]
active: Potency [1] 44 µM

C=C1C[C@@]23C=CC(=O)[C@@](C)(CCCC(C)C(=O)O)[C@@H]2C[C@@H]1CC3 (some centres not stated)
active: Potency [1] 44 µM
inactive: Potency [2] | Potency [3] | Potency [4] | Potency [5] | Potency [19] | Potency [6] | Potency [7] | Potency [8] | Potency [9] | Potency [10] | Potency [11] | outcome [16] | Potency [12] | Potency [13] | Potency [14] | Potency [17] | Potency [20] | Potency [15]

CCC[C@@H](C)/C=C(\C)[C@H](O)[C@H](C)/C=C/CC[C@@H](O)[C@H](C)[C@H](O)[C@H](C)[C@H](O)[C@H](C)[C@H]1O[C@H]([C@H](C)C(=O)O)CC[C@@H]1C
active: Potency [1] 6.21 µM | Potency [2] 6.66 µM | Potency [3] 4.21 µM | Potency [18] 2.11 µM | Potency [4] 16.8 µM | Potency [19] 13.3 µM | Potency [6] 14.8 µM | Potency [8] 11.8 µM | Potency [9] 9.35 µM | Potency [11] 2.98 µM | Potency [14] 20.9 µM | Potency [17] 38.4 µM
inactive: Potency [7] | Potency [12]

CNc1ccc(Cl)cc1C(=O)OC[C@]1(C)[C@H]2CC[C@]3(C)[C@@H](C[C@@H](OC)[C@H](C)[C@H]3C3=C(O)C(=O)OC3O)[C@]2(C)CC[C@H]1O (some centres not stated)
active: Potency [1] 6.21 µM | Potency [13] 20.9 µM
inactive: Potency [2] | Potency [3] | Potency [4] | Potency [5] | Potency [19] | Potency [6] | Potency [7] | Potency [8] | Potency [10] | Potency [11] | outcome [16] | Potency [12] | Potency [14] | Potency [17] | Potency [20] | Potency [15]
